Data reported in PubChem BioAssay AID1159580 (chemical genetic matrix, 2015).
“And” between values parts separate entries of the source, which are not always exact repeats. Identical values can stand only once. Hit rate of the full screen: of about 5,500 compounds, about 2,000 (36%) were called active. Another 18% or so got no clear call; they are omitted. Cut-off read from the data, not from the text of the source: active = normalized growth mostly below about 0.91 (no sharp cut-off); inconclusive = no clear call, values can overlap the other calls; inactive = mostly above about 0.92. This is one part of the list.

Experiment: chemical genetic growth profiling, strain panel (AID 1159580);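 note: tested at 20 µM; growth read once vehicle control cultures reached saturation at 30 °C; 1 = growth at the plate median or of vehicle wells; lower values mean less growth of the strain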
Conditions: S. cerevisiae deletion strains, growth OD

Measured: normalized growth

CN1C2CCC1CC(OC(c1ccccc1)c1ccccc1N)C2 (stereo unspecified)
inactive: locus YAL013W, strain DEP1, hits give low values 0.993 | locus YAL021C, strain ccr4, hits give low values 0.985 | locus YAL026C, strain drs2, hits give low values 1.01 | locus YAL030W, strain snc1, hits give low values 0.994 | locus YAL040C, strain CLN3, hits give low values 1.01 | locus YBL061C, strain skt5, hits give low values 0.995 | locus YBR009C, strain hhf1, hits give low values 0.998 | locus YBR021W, strain FUR4, hits give low values 0.993 | locus YBR023C, strain chs3, hits give low values 0.989 | locus YBR171W, strain sec66, hits give low values 1 | locus YBR229C, strain ROT2, hits give low values 0.998 | locus YBR231C, strain swc5, hits give low values 1 | locus YBR279W, strain paf1, hits give low values 1 | locus YCL011C, strain gbp2, hits give low values 1 | locus YCL016C, strain dcc1, hits give low values 0.994 | locus YCL029C, strain bik1, hits give low values 1.03 | locus YCL061C, strain MRC1 (second series), hits give low values 1 | locus YCL061C, strain MRC1, hits give low values 0.997 | locus YCL069W, strain vba3, hits give low values 1 | locus YCR088W, strain abp1, hits give low values 0.997 | locus YDL005C, strain med2, hits give low values 0.99 | locus YDL035C, strain GPR1, hits give low values 1.01 | locus YDL040C, strain nat1, hits give low values 0.991 | locus YDL074C, strain BRE1, hits give low values 1 | locus YDL101C, strain DUN1, hits give low values 1.01 | locus YDL134C, strain PPH21, hits give low values 1.01 | locus YDL185W, strain tfp1, hits give low values 1.01 | locus YDL192W, strain arf1, hits give low values 1.02 | locus YDR001C, strain nth1, hits give low values 1.01 | locus YDR069C, strain doa4, hits give low values 1 | locus YDR101C, strain arx1, hits give low values 1.01 | locus YDR137W, strain rgp1, hits give low values 0.98 | locus YDR150W, strain NUM1, hits give low values 1.01 | locus YDR159W, strain sac3, hits give low values 1 | locus YDR162C, strain NBP2, hits give low values 1 | locus YDR195W, strain ref2 0.976 | locus YDR297W, strain sur2, hits give low values 1.01 | locus YDR318W, strain mcm21, hits give low values 1.01 | locus YDR334W, strain swr1, hits give low values 1 | locus YDR335W, strain msn5, hits give low values 0.996 | locus YDR363W, strain ESC2, hits give low values 0.962 | locus YDR388W, hits give low values 1.01 | locus YDR392W, strain spt3, hits give low values 1.01 | locus YDR502C, strain sam2, hits give low values 1.01 | locus YEL003W, strain gim4, hits give low values 1.01 | locus YEL037C, strain rad23, hits give low values 1 | locus YEL061C, strain CIN8 (second series), hits give low values 1.03 | locus YEL061C, strain CIN8, hits give low values 1 | locus YER002W, strain NOP16, hits give low values 1 | locus YER015W, strain faa2, hits give low values 0.987 | locus YER016W, strain bim1, hits give low values 0.991 | locus YER110C, hits give low values 1.01 | locus YER111C, strain swi4, hits give low values 0.989 | locus YER155C, strain BEM2 (second series), hits give low values 0.988 | locus YER155C, strain BEM2, hits give low values 0.996 | locus YER167W, strain BCK2, hits give low values 1.02 | locus YFR010W, strain ubp6, hits give low values 0.996 | locus YGL078C, strain dbp3, hits give low values 1.01 | locus YGL086W, strain mad1, hits give low values 1.01 | locus YGL167C, strain pmr1, hits give low values 0.999 | locus YGL173C, strain kem1, hits give low values 0.999 | locus YGL227W, strain vid30, hits give low values 0.991 | locus YGL240W, strain doc1, hits give low values 0.997 | locus YGL248W, strain PDE1, hits give low values 1.01 | locus YGL253W, strain hxk2, hits give low values 0.998 | locus YGR078C, strain PAC10, hits give low values 1.01 | locus YGR135W, strain pre9, hits give low values 1.01 | locus YGR229C, strain SMI1, hits give low values 0.992 | locus YGR252W, strain gcn5, hits give low values 1 | locus YHR013C, strain ard1, hits give low values 0.979 | locus YHR027C, strain rpn1, hits give low values 0.999 | locus YHR030C, strain SLT2, hits give low values 1.01 and 0.978 | locus YHR079C, strain IRE1 (second series), hits give low values 1.01 | locus YHR079C, strain IRE1, hits give low values 0.991 | locus YHR094C, strain hxt1, hits give low values 1.01 | locus YHR129C, strain ARP1, hits give low values 1.01 | locus YHR142W, strain chs7, hits give low values 1 | locus YHR200W, strain rpn10, hits give low values 1.02 | locus YIL066C, strain RNR3, hits give low values 0.994 | locus YIL073C, strain SPO22, hits give low values 1.05 | locus YIL125W, strain kgd1, hits give low values 1 | locus YIR030C, strain dcg1, hits give low values 1.01 | locus YJL092W, strain hpr5, hits give low values 1.01 | locus YJL095W, strain BCK1 (second series), hits give low values 1.01 | locus YJL095W, strain BCK1, hits give low values 1 and 0.969 | locus YJL115W, strain asf1, hits give low values 0.997 | locus YJL129C, strain trk1, hits give low values 1.01 | locus YJL134W, strain LCB3, hits give low values 1.01 | locus YJL154C, strain vps35, hits give low values 1 | locus YJL164C, strain tpk1, hits give low values 1 | locus YJL166W, strain qcr8, hits give low values 1.02 | locus YJL168C, strain set2, hits give low values 1.01 | locus YJL187C, strain SWE1 (second series), hits give low values 1.01 | locus YJL187C, strain SWE1, hits give low values 0.998 | locus YJR043C, strain POL32, hits give low values 1.02 | locus YJR066W, strain TOR1, hits give low values 0.926
